A selection: hits, their analogues and other compounds. The true share with any hit is near 8.5%.
ALDH1A1 inh: blocks purified human ALDH1A1 activity; P00352; AID 1030; 220,000 tested, 7.3% active; Potency, µM (highest dose often 75.3 µM), most hits filed as inhibitors; Purified ALDH1A1, NADH fluorescence, propionaldehyde substrate
NPSR antagonist: antagonists of human neuropeptide S receptor cAMP signaling; 220,000 tested, 1% active; Potency, µM (series often up to 38.3 µM), hits mostly inhibitors; Q6W5P4; CHO-NPSR cells, cAMP TR-FRET, antagonist mode; AID 1461; active means well fitted curve in the direction sought with a large enough effect; inconclusive means small, poorly fitted or top-dose-only effect, or another doubt; inactive means no such curve, though single readings can be large; an effect the other way counts as inactive or inconclusive; further: nearly all actives have a fitted effect of over 50% in size
RGS12 GoLoco inh: inhibitors of human Gai1-RGS12 GoLoco interaction (red fluorophore). P63096. Gai1:RGS12 GoLoco peptide FP, rhodamine, 10 min. Potency, µM (series often up to 61.6 µM), usual class: inhibitors. 230,000 tested, 0.44% active; active means well fitted inhibition curve with a large enough effect, not every such curve was filed as active; inactive means no such curve, though single readings can be large or run the other way; further: nearly all actives have a fitted effect of over 30% in size
Target sequence (P63096 whole entry, looked up): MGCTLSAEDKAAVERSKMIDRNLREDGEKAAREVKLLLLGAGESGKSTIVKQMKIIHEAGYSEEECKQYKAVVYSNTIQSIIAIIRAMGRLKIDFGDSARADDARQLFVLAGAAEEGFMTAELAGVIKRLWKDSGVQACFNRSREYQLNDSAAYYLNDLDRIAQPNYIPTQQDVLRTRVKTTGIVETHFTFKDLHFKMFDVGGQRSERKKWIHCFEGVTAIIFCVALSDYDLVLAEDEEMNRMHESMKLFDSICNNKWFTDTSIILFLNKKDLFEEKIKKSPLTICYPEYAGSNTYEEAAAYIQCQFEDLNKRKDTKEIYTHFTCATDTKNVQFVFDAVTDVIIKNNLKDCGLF
FBPA coupling cs: inhibits coupling enzyme system, counter-screen for aldolase hits; coupling enzyme system counterscreen, AmpLite Red fluorescence; activity change, negative = inhibition, % at 58.2 µM, hits read low; 290,000 tested, 0.67% active; AID 2472; in the data active means activity change below about -30%
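Final compound at 57.5 uM, incubated 10 min at RT with coupling enzyme reagent (glyceraldehyde-3-phosphate), then 20 min with substrate and AmpLite Red detection. Fluorescence read at 525/598 nm; tests interference with the coupling assay, not aldolase inhibition.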
Sfp inh: blocks B. subtilis Sfp PPTase activity; 310,000 tested, 3.5% active; Potency, µM, actives largely listed as inhibitors; Biochemical Sfp PPTase activity, qHTS; active means well fitted curve in the direction sought with a large enough effect; inconclusive means small, poorly fitted or top-dose-only effect, or another doubt; inactive means no such curve, though single readings can be large; an effect the other way counts as inactive or inconclusive;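 further: the enzyme is Sfp with the accession as filed and its product quenches rhodamine fluorescence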
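Sfp 15 nM + cpd, 15 min RT; start w/ rhodamine-CoA 5 uM, BHQ-2-YbbR 12.5 uM (final); 50 mM Hepes pH 7.6, 10 mM MgCl2, 0.01% NP-40, 0.01% BSA; read 525/598 nm at 0 and 30 min.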
JMJD2E inh: blocks human JMJD2E demethylase activity; B2RXH2; JMJD2E catalytic domain, FDH-coupled NADH fluorescence (FDH is formaldehyde dehydrogenase); Potency, µM (series often up to 57.1 µM), hits mostly inhibitors; 230,000 tested, 1.6% active; further: nearly all actives have a fitted effect of over 50% in size
A number is an active result; – = inactive; ? = inconclusive; · = no result shown; [ ] = dose if it differs, or a comment. Unless noted, the call rests on the fitted dose curve; in most records, active means well fitted inhibition curve with a large enough effect (not every such curve was filed as active); inconclusive means small, poorly fitted or top-dose-only effect, or another doubt; inactive means no such curve, though single readings can be large or run the other way.

SMILES	ALDH1A1 inh	NPSR antagonist	RGS12 GoLoco inh	FBPA coupling cs	Sfp inh	JMJD2E inh
COc1ccc(NC(=S)Nc2ncccc2C)cc1OC	25µM	–	–	–	40µM	?
CCN1CCN(C(=O)CCn2c(=O)c3cccn3c3cccnc32)CC1	·	·	·	·	–	·
O=C(O)CN1C(=O)SC(Nc2ccccc2)C1=O (configuration not stated)	–	–	–	–	–	–
CC1Oc2ccccc2C=C1/C=C1/SC(N2CCOCC2)=NC1=O (configuration not stated)	?	–	–	-43.6	?	–
Cn1c(=O)[nH]c(=O)c2[nH]c(CN3CCN(Cc4ccccc4)CC3)nc21	·	–	–	–	–	–
C[C@H](NCCc1ccc(O)cc1)[C@@H](O)c1ccc(O)cc1	–	·	–	–	–	–
CC(=O)Nc1ccc(C2=NNC(=Nc3ccc(S(=O)(=O)N4CCOCC4)cc3)SC2)cc1	·	–	–	–	14.1µM	?
CCOC(=O)c1c(C)cc(O)c(C=O)c1O	–	·	–	–	–	–
COc1ccc2ccccc2c1/C=N/NC(=O)c1sc(N)c(C#N)c1C	?	–	–	–	–	?
O=C(/C=C/c1ccc(-c2ccccc2[N+](=O)[O-])o1)c1ccccc1	18µM	–	–	–	?	?
Cc1cc(N)c2ccccc2[n+]1CCCCCCCCCCCCCC[n+]1c(C)cc(N)c2ccccc21	?	16µM	–	·	·	–
OC(CNCCc1ccccc1)c1ccccc1 (configuration not stated)	–	–	–	–	–	–
CCn1c(O)c(C=NCc2ccccc2)sc1=S	·	–	–	–	–	–
O=C(CSc1ncccn1)N1CCN(Cc2ccccc2)CC1	28µM	–	–	–	–	–
CCN1CCS/C1=C/C=C/C1=[N+](CC)CCS1	·	–	–	–	–	28.2µM
CC1OC(Oc2c(-c3cc(O)c(O)c(O)c3)oc3cc(O)cc(O)c3c2=O)C(O)C(O)C1O (configuration not stated)	·	–[7.67 µM]	–	-46.9	7.94µM	–
COc1ccc2cc(C(c3nnnn3CCc3ccccc3)N3CCCC(C)C3)c(=O)[nH]c2c1 (configuration not stated)	31.6µM	–[7.67 µM]	–	–	–	?
COc1ccccc1C1CC(c2cccs2)=Nc2ccccc2S1 (configuration not stated)	–	–	–	–	50µM	–
CC1=NN(c2ccc(F)cc2)C(=O)C1C(c1cccc(O)c1)c1c(C)[nH]n(-c2ccc(F)cc2)c1=O (configuration not stated)	8.9µM	–	–	–	–	–
O=C(CSc1cc([N+](=O)[O-])cc(S(=O)(=O)Cc2ccccc2)c1)NC1CC1	25.1µM	–	–	–	?	?
O=S(=O)(Cc1noc(-c2ccc(Cl)cc2)n1)Cc1ccco1	–	–	–	–	4µM	–
COc1ccc(N(C)C(=S)Nc2ccc3nc(C)c(C)nc3c2)cc1	10µM	–	–	–	?	?
COC(=O)N/N=C/c1cc([N+](=O)[O-])cc(Br)c1O	?	–	–	–	–	–
Cn1cc(CN2CCc3c([nH]c4ccccc34)C2C2CCCCC2)cn1 (configuration not stated)	13µM	–	–	–	?	20µM
O=C(NCc1cccnc1)c1csc2c1CCCC2	?	–	–	–	–	–
SMILES	ALDH1A1 inh	NPSR antagonist	RGS12 GoLoco inh	FBPA coupling cs	Sfp inh	JMJD2E inh
O=C(Nc1ccccc1Cc1ccccc1)c1ccncc1	·	·	·	·	–	·
COc1ccc(C(=O)CSc2ccc(-c3ccco3)nn2)cc1	22µM	–	–	–	16µM	?
CC(C)(C)c1[nH]nc2c1C(c1cccnc1)C(C#N)=C(N)O2 (configuration not stated)	?	–	·	–	–	–
Cc1noc(C)c1CSc1nnc(-c2ccccc2)n1N	10µM	–	–	–	32µM	–
COc1ccc(NC(=O)C(Sc2nnc(-c3ccncc3)n2-c2ccccc2C)c2ccccc2)cc1Cl (configuration not stated)	–	–	–	–	–	–
CC(C)Cc1cc(C(=O)Nc2sc3c(c2C#N)CCCC3)no1	17.8µM	–	–	–	–	–
CCn1c2ccccc2c2nc3ccccc3nc21	?	–	–	–	–	?
CC(C)c1nnc(NC(=O)c2cccc(NC(=O)C(F)(F)F)c2)s1	22µM	–	–	–	?	–
CCCc1ccc(C#N)c(SC2CC(=O)N(c3ccc(OC)cc3)C2=O)n1 (configuration not stated)	?	–	–	–	–	–
CC(C)CCNC(=O)c1cc(-c2cccs2)nc2ccccc12	·	·	·	–	–	·

Source: PubChem BioAssay (National Center for Advancing Translational Sciences (NCATS))
